Source: PubChem BioAssay (NCATS)
Inconclusive results are not listed. The source made the active and inactive calls. Unless noted, calls follow the shape of the dose curve; as a rule, active = well fitted curve in the direction sought with a large enough effect; inconclusive = small, poorly fitted or top-dose-only effect, or another doubt; inactive = no such curve, though single readings can be large; an effect the other way counts as inactive or inconclusive.

Tests used:
[1] = qHTS assay for measurement of the activity of small molecule inhibitors on Zika virus induced Caspase-3 activity in human iPSC derived neural progenitor cells (hNPCs) (AID 1224857); also: nearly all actives have a fitted effect of over 65% in size
Outline: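 Human iPSC-derived neural progenitor cells pretreated 1 hr with compounds, then infected with Zika virus (2 FFU/cell) for 6 hours at 37 C. Caspase-3/7 measured by Caspase-Glo luminescence; % inhibition calculated from induction scaled to uninfected (0%) and infected (100%) wells.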

[2] = qHTS assay for measurement of the activity of small molecule inhibitors on Zika virus induced Caspase-3 activity in human astrocytoma cells (AID 1224859)
Outline: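 SNB-19 astrocytoma cells, 250/well, pretreated 1 h with compounds, then Zika virus at 2 FFU/cell for 6 h at 37 C; Caspase-Glo 3/7 luminescence after 30 min; percent inhibition normalised to uninfected and infected controls.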

[3] = qHTS assay to identify small molecule inhibitors of chordoma cells - UCH-2 (AID 1259356)
[4] = P-glycoprotein substrates identified in KB-8-5-11 adenocarcinoma cell line, qHTS therapeutic library screen (AID 1346987); also: nearly all actives have a fitted effect of over 65% in size; also: potency is read from the fitted curve at half-maximal effect
Outline: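 In this qHTS, P-gp-rich KB-8-5-11 cells received library compounds across a concentration range. Viability was quantified by luminescence after 72 h at 37 degree C.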

[5] = NS1 protein of Zika virus - qHTS assay to identify small molecule inhibitors in human HEK 293 cells (AID 1347053); also: nearly all actives have a fitted effect of over 55% in size
Outline: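 Compound-treated (1 h pre-infection) HEK 293 cells infected with ZIKV MR766, MOI = 0.5; after 24 h at 37 C, NS1 read by TR-FRET; data normalized to uninfected and infected controls.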

[6] = qHTS profiling of the MIPE4 collection as inhibitors of Plasmodium falciparum (3D7) proliferation (AID 743344; call rule not given here); conditions: P. falciparum 3D7 in erythrocytes, SYBR Green DNA fluorescence, 72 h; at 28.5 µM (top of the series) unless noted
Outline: (§1)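 Parasite DNA was quantified by SYBR Green I fluorescence (ex 485, em 535 nm) after overnight lysis in saponin/Triton buffer at room temperature. Cultures at 0.3% parasitemia and 2.5% hematocrit were first exposed to compound for 72 h at 37 C; signals were normalised to artemisinin (0.29 uM) and vehicle wells.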

[7] = qHTS profiling of the MIPE4 collection as inhibitors of Plasmodium falciparum (DD2) proliferation (AID 743345; call rule not given here); conditions: P. falciparum Dd2 in erythrocytes, SYBR Green DNA, 72 h; at 28.5 µM (top of the series) unless noted
Outline: as §1

[8] = qHTS profiling of the MIPE4 collection as inhibitors of Plasmodium falciparum (DD2) proliferation (Rep 2) (AID 743346; call rule not given here); conditions: P. falciparum Dd2 in erythrocytes, SYBR Green DNA, 72 h; at 28.5 µM (top of the series) unless noted
Outline: as §1

[9] = qHTS profiling of the MIPE4 collection as inhibitors of Plasmodium falciparum (HB3) proliferation (AID 743347; call rule not given here); conditions: P. falciparum HB3 in erythrocytes, SYBR Green DNA, 72 h; at 28.5 µM (top of the series) unless noted
Outline: as §1

[10] = biological target: Atrial natriuretic peptide receptor 1 (Homo sapiens) (UniProt P16066); test: Natriuretic polypeptide receptor (hNpr1) antagonism - Pilot screen (AID 1347049; calls by dose curve;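 also: agonist-evoked cGMP luminescence read 20 min after hNppA addition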)
Chain of Atrial natriuretic peptide receptor 1 (Homo sapiens) (P16066 whole entry, looked up): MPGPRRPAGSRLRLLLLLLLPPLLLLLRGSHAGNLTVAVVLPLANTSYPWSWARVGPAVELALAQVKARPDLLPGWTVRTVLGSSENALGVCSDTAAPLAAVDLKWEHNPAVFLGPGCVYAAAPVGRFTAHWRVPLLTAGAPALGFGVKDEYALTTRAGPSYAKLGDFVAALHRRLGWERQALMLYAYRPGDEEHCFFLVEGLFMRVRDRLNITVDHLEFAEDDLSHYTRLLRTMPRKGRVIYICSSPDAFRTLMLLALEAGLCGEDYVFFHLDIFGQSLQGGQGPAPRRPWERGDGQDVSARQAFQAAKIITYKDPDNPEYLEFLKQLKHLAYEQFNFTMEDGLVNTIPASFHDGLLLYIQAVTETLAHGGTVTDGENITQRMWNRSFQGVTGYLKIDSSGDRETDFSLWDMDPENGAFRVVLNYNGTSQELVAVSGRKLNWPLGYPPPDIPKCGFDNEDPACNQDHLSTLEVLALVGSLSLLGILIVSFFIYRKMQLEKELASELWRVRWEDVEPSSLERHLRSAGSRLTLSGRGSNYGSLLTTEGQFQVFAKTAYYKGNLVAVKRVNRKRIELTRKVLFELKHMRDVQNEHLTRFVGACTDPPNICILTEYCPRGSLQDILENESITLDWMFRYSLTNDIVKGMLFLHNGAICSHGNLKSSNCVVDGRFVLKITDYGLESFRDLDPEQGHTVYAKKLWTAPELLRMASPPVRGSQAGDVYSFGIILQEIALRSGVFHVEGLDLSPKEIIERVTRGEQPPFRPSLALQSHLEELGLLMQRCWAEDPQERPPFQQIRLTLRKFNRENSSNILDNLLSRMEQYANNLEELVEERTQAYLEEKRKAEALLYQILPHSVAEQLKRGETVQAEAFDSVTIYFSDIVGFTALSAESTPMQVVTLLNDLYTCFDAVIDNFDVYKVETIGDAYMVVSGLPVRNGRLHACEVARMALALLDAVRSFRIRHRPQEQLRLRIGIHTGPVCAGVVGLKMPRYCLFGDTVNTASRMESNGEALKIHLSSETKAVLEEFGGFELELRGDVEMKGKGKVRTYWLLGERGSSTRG
Outline: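 cGMP-sensor HEK293/hNpr1 cells, 1500/well, plated overnight at 37C. 2% GloSensor reagent, 2 h RT. Compound (23 nL pin transfer) 30 min RT, baseline luminescence pre-read. 0.1 nM hNppA, 20 min RT, post-read.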

[11] = biological target: Atrial natriuretic peptide receptor 2 (Homo sapiens) (UniProt P20594); test: Natriuretic polypeptide receptor (hNpr2) antagonism - Pilot subtype selectivity assay (AID 1347050; calls by dose curve)
Chain of Atrial natriuretic peptide receptor 2 (Homo sapiens) (P20594 whole entry, looked up): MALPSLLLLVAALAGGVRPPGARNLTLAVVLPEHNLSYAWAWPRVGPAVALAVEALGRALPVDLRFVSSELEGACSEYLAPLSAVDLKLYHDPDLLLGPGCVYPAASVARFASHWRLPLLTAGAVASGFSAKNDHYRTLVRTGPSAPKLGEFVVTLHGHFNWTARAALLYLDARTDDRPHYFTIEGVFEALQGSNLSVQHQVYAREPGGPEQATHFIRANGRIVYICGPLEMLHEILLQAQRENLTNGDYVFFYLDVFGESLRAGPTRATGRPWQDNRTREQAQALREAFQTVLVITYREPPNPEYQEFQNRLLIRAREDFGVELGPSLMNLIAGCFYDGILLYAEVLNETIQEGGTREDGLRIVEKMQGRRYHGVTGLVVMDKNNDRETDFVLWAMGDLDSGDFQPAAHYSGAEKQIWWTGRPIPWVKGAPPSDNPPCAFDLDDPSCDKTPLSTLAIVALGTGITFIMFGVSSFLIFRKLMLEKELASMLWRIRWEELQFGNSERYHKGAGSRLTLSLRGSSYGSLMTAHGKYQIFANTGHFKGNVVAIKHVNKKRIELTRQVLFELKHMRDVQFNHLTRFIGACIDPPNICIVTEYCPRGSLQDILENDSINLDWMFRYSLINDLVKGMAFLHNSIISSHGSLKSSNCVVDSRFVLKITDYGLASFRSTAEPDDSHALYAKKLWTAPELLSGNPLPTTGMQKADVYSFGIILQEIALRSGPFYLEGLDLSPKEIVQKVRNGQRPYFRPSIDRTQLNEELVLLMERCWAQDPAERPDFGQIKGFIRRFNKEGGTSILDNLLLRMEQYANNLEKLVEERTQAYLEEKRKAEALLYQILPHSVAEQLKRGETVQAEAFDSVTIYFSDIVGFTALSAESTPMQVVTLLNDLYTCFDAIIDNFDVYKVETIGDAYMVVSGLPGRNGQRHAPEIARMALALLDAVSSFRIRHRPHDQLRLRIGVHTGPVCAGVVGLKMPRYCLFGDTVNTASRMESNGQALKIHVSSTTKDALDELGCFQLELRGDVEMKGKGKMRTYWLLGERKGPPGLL
Outline: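 Luminescence from a genetically encoded cGMP luciferase biosensor in hNpr2-expressing HEK293 cells is read before and 20 min after adding 1 nM hNppC. Test compounds, in interplate 1:5 titrations, are added 30-50 min ahead of the agonist.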

[12] = P-glycoprotein substrates identified in KB-3-1 adenocarcinoma cell line, qHTS therapeutic library screen (AID 1346986); conditions: KB-3-1 parental cells viability, CellTiter-Glo, 72 h; at 44.5 µM (top of the series); also: nearly all actives have a fitted effect of over 60% in size
Outline: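 Viability by CellTiter-Glo after 72 h compound exposure at 37 degree C, 5% CO2. Cytotoxic call: curve class -1.1 to -2.4, maximum response >50%, AC50 < 10 uM, compared across KB-3-1 and P-gp-overexpressing KB-8-5-11.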

CCCCCCCCCCCCCCCCCC(=O)OCC(O)CO (stereo not drawn)
inactive: outcome [1] | outcome [2] | Potency [3] | Potency [4] | Potency [5]

CCCCC(=O)O[C@]1(C(=O)CO)CC[C@H]2[C@@H]3CCC4=CC(=O)CC[C@]4(C)[C@H]3[C@@H](O)C[C@@]21C
inactive: outcome [1] | outcome [2] | Potency [3] | Potency [4] | Potency [5]

CN1CCN(C(c2ccccc2)c2ccccc2)CC1
inactive: outcome [1] | outcome [2] | Potency [3] | Potency [4] | Potency [5]

Cc1ccc(C(=O)C(C)CN2CCCCC2)cc1 (stereo not drawn)
inactive: outcome [1] | outcome [2] | Potency [3] | Potency [4] | Potency [5]

COc1c(C)c2c(c(O)c1C/C=C(\C)CCC(=O)O)C(=O)OC2
inactive: outcome [1] | outcome [2] | Potency [3] | Potency [5]

CC(=O)N(O)CCCCCNC(=O)CCC(=O)N(O)CCCCCNC(=O)CCC(=O)N(O)CCCCCN
inactive: outcome [1] | outcome [2] | Potency [3] | Potency [4] | Potency [5]

CC(C)(C(=O)c1cccnc1)c1cccnc1
inactive: outcome [1] | outcome [2] | Potency [3] | Potency [4] | Potency [5]

Oc1c(I)cc(I)c2cccnc12
inactive: outcome [1] | outcome [2] | Potency [3] | Potency [5]

CCOc1ccc(NC(=O)CC(C)O)cc1 (stereo not drawn)
inactive: outcome [1] | outcome [2] | Potency [3] | Potency [4] | Potency [5]

COc1ccc(CN2CCN(C(c3ccc(F)cc3)c3ccc(F)cc3)CC2)c(OC)c1OC
26.6%: parasite growth, % of control (lower = inhibition) [8]
8.3%: parasite growth remaining, % of DMSO control (lower = more inhibition) [7]
4.59%: parasite growth, % of DMSO control [6]
6.18%: growth, % of control [9]
inactive: outcome [1] | outcome [2] | Potency [3]
active: Potency [4] 23.1 µM

CCOc1ccc(Cc2nccc3cc(OCC)c(OCC)cc23)cc1OCC
inactive: outcome [1] | outcome [2] | Potency [3] | Potency [5]

CNCC[C@@H](Oc1ccccc1C)c1ccccc1
inactive: outcome [1] | outcome [2] | Potency [3] | Potency [4] | Potency [5]

COC(=O)[C@H]1[C@H]2C[C@H]3c4[nH]c5ccccc5c4CCN3C[C@H]2CC[C@@H]1O
inactive: outcome [1] | outcome [2] | Potency [3] | outcome [10] | outcome [11] | Potency [5]

COc1c2occc2c(OC)c2c(=O)cc(C)oc12
inactive: outcome [1] | outcome [2] | Potency [3] | Potency [4] | Potency [5]

CC(=O)Oc1ccc(C(c2ccc(OC(C)=O)cc2)c2ccccn2)cc1
inactive: outcome [1] | outcome [2] | Potency [3] | Potency [4] | Potency [5]

CC(C)(C)CC(C)(C)c1ccc(O)c(Cc2ccc(Cl)cc2Cl)c1
inactive: outcome [1] | outcome [2] | Potency [3] | Potency [5]
active: Potency [4] 23.1 µM

CC1(C)O[C@@H]2C[C@H]3[C@@H]4CCC5=CC(=O)CC[C@]5(C)[C@@]4(F)[C@@H](O)C[C@]3(C)[C@]2(C(=O)CCl)O1
inactive: outcome [1] | outcome [2] | Potency [3] | Potency [4] | Potency [5]

O=C1OC2(c3ccc(O)cc3Oc3cc(O)ccc32)c2ccccc21
inactive: outcome [1] | outcome [2] | Potency [3] | Potency [4] | Potency [5]

C=C1C[C@H]2[C@@H]3C=C(C)C4=CC(=O)CC[C@]4(C)[C@H]3CC[C@]2(C)[C@@]1(OC(C)=O)C(C)=O
inactive: outcome [1] | outcome [2] | Potency [3] | Potency [5]
active: Potency [4] 14.6 µM

CN(C)/N=N/c1nc[nH]c1C(N)=O
inactive: outcome [1] | outcome [2] | Potency [3] | Potency [5]

CCOc1ccc2nc3cc(N)ccc3c(N)c2c1
inactive: outcome [1] | outcome [2] | Potency [3] | Potency [4] | Potency [5]

CN(C)CCCOc1nn(Cc2ccccc2)c2ccccc12
inactive: outcome [1] | outcome [2] | Potency [3] | Potency [4] | Potency [5]

COc1cc(OC)cc(OC)c1
inactive: outcome [1] | outcome [2] | Potency [3] | Potency [4] | Potency [5]

CC1(C)O[C@@H]2C[C@H]3[C@@H]4C[C@H](F)C5=CC(=O)CC[C@]5(C)[C@H]4[C@@H](O)C[C@]3(C)[C@]2(C(=O)CO)O1
inactive: outcome [1] | outcome [2] | Potency [3] | Potency [4] | Potency [5]

O=C1c2ccccc2C(=O)C1c1ccccc1
inactive: outcome [1] | outcome [2] | Potency [3] | Potency [4] | Potency [5]

CN1[C@@H]2CC[C@H]1CC(OC(=O)c1c[nH]c3ccccc13)C2 (stereo partly drawn)
inactive: outcome [1] | outcome [2] | Potency [3] | Potency [4] | Potency [5]

CCN(CCCCOC(=O)c1ccc(OC)c(OC)c1)C(C)Cc1ccc(OC)cc1 (stereo not drawn)
inactive: outcome [1] | outcome [2] | Potency [3] | Potency [5]

COc1ccc(C2C(=O)c3ccccc3C2=O)cc1
inactive: outcome [1] | outcome [2] | Potency [3] | Potency [4] | Potency [5]

NC(CS)C(=O)O (stereo not drawn)
inactive: outcome [1] | outcome [2] | Potency [3] | Potency [4] | Potency [5]

OC[C@H]1O[C@H](O[C@]2(CCl)O[C@H](CCl)[C@@H](O)[C@@H]2O)[C@H](O)[C@@H](O)[C@H]1Cl
inactive: outcome [1] | outcome [2] | outcome [12] | Potency [4]
